# Screening data (PubChem BioAssay)
# gsp antag: gsp mutant antagonism. gsp-mutant cells, cAMP HTRF, 30 min. Potency, µM (top dose mostly 76.9 µM), for the others: top-dose activity change, negative = inhibition, hits mostly inhibitors. hit rate 0.4% among 340,000. AID 624288; calls by dose curve; cell line not stated here;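 also: intracellular cAMP measured with PDE inhibitor Ro 20-1724 present during compound exposure; potency is read from the fitted curve at half-maximal effect; % is scaled to controls: 0 for no effect and ±100 for the full control effect; nearly all actives have a fitted effect of over 65% in size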
#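 G418-selected cells were plated in DMEM/10% FBS for 16-24 h at 37C, then treated with compounds plus the PDE inhibitor […] (300 uM solution added) for 30 min at 37C. Intracellular cAMP was measured by HTRF after 30 min lysis at room temperature.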
# gsp agonist: agonists of gsp mutant (McCune-Albright syndrome); gsp mutant cells, cAMP HTRF, 30 min; Potency, µM (top dose mostly 76.9 µM), inactives show top-dose activation (cAMP increase), usual class: activators; hit rate 0.13% among 340,000; AID 624287; active = well fitted activation curve with a large enough effect; inconclusive = small, poorly fitted or top-dose-only effect, or another doubt; inactive = no such curve, though single readings can be large or run the other way; cell line not stated here;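 also: phosphodiesterase inhibitor Ro 20-1724 added with compounds to block cAMP breakdown; potency is read from the fitted curve at half-maximal effect; nearly all actives have a fitted effect of over 60% in size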
#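 Cells stably selected in G418 were plated at 2000/well, grown 16-24 hr, then given compounds in DMSO with the PDE inhibitor […] (300 uM solution added) for 30 min at 37C; cAMP was read by HTRF.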
# p53 reactivation: re-activators of mutant p53; AID 504706; Potency, µM (highest dose often 92.2 µM), without a hit: at the top dose activity change, positive = activation, actives largely listed as activators; hit rate 0.063% among 320,000; H1299 p53-A138V BP100-luciferase reporter, luminescence, 24 h; also: potency is read from the fitted curve at half-maximal effect; % of control where 0% means no effect; nearly all actives have a fitted effect of over 45% in size
#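 p53-null H1299 cells stably carrying temperature-sensitive p53-A138V and a BP100-luciferase reporter were pinned with compounds (4-point, 1:5 series) and held 24 hrs at 37 deg C. Luminescence was read 10 min after detection reagent.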
# RXFP1 antagonist: antagonists of human relaxin receptor RXFP1 | activity change, negative = inhibition, % at 57.5 µM | hit rate 0.59% among 350,000 | HEK293-RXFP1, relaxin-stimulated cAMP HTRF, 30 min; stronger effect = lower value | AID 1259400;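 active = activity change of -60% or lower, but not beyond a set lower limit; inconclusive = change between -60% and -40%, or beyond the set limit; inactive = change above -40%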; also: % is scaled to controls: 0 for no effect and ±100 for the full control effect
# Target sequence (Q9HBX9 whole entry, looked up): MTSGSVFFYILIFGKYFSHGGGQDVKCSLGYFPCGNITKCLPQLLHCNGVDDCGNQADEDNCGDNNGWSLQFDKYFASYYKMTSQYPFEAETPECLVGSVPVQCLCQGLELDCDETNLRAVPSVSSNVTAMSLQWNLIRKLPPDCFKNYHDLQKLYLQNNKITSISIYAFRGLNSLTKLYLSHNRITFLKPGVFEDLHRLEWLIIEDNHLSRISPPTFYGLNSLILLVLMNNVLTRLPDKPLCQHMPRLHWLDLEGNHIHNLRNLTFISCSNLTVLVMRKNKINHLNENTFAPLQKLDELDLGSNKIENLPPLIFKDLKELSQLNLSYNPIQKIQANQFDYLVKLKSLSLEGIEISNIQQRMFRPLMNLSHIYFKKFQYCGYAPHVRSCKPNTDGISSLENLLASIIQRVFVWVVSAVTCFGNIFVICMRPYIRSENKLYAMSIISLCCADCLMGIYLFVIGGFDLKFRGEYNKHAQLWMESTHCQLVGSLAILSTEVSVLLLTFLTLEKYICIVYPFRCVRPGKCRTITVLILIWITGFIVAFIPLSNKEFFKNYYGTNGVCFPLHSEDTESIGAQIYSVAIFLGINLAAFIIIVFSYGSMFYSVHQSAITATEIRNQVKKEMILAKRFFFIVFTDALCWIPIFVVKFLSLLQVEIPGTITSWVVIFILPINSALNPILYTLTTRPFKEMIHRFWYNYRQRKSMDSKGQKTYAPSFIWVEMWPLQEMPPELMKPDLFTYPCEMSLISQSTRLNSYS
# RXFP1 agonist: activates the human relaxin receptor RXFP1. Q9HBX9. HEK293T-RXFP1 cAMP TR-FRET, 30 min; response scale: percent of porcine relaxin response, buffer zero. Potency, µM (highest dose often 57.5 µM), inactives show at the highest dose activation, usual class: activators. hit rate 0.3% among 370,000. AID 2676; also: potency is read from the fitted curve at half-maximal effect; % is scaled to controls: 0 for no effect and ±100 for the full control effect; nearly all actives have a fitted effect of over 60% in size
#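 Agonist response is measured as cAMP accumulation in an RXFP1-transfected HEK293T line under PDE4 inhibition. Values are scaled between buffer-only and 29 nM porcine relaxin, and EC50s come from standard Hill equation fits.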
# Tb PFK block: blocks T. brucei phosphofructokinase; AID 485367; O15648; T. brucei PFK, ADP-Glo luminescence; hit rate 0.17% among 330,000; Potency, µM (series often up to 57.5 µM), for the others: top-dose activity, negative = inhibition, actives largely listed as inhibitors;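 also: potency is read from the fitted curve at half-maximal effect; 0% = uninhibited 1x PFK enzyme wells and -100% = no-enzyme wells; nearly all actives have a fitted effect of over 60% in size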
#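 Luminescent ADP detection (ADP-Glo, two-step: ATP depletion then ADP-to-ATP conversion for luciferase) reported PFK activity after 45 min room-temperature reaction of 1.25 nM enzyme with 0.5 mM F6P and 0.1 mM ATP at pH 8.0.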
# An asterisk follows results filed as active; u = inconclusive; x = not tested or not shown; ! = a repeat was not active; [ ] = another dose, or the depositor's remark. This is a sample that favours compounds with a hit; in the whole collection about 1.1% have one here. Unless noted, calls follow the shape of the dose curve; as a rule, active = well fitted curve in the direction sought with a large enough effect; inconclusive = small, poorly fitted or top-dose-only effect, or another doubt; inactive = no such curve, though single readings can be large; an effect the other way counts as inactive or inconclusive.
SMILES,gsp antag,gsp agonist,p53 reactivation,RXFP1 antagonist,RXFP1 agonist,Tb PFK block
Oc1cccc(C2c3[nH]c4ccccc4c3CCN2Cc2ccoc2)c1 (stereo unspecified),-3%,-42%,2%,2,2%,1%
O=C(Nc1ccccc1)c1cccnc1N1CCCC1,15%,-11%,-2%,1,0%,1%
CCNc1ccc(S(=O)(=O)N(C)C)cc1NCC(=O)Nc1ccc(F)c(Cl)c1,-43%,u,-9%,x,1%,-7%
COc1ccc(C2CCCN2C(=S)Nc2c(C)cccc2C)cc1OC (stereo unspecified),-3%,5%,0%,-24,-2%,10%
CCOC(=O)c1c(NC(=S)Nc2ccc(Cl)cc2)sc(C)c1C,-10%,-7%,-1%,-1,2%,4%
CCCCN1C(=O)c2[nH]nc(-c3ccccc3O)c2C1c1ccc(OCc2ccccc2)c(OC)c1 (stereo unspecified),x,x,x,u,4%,x
Cc1cc(NC(=S)N(Cc2cccc(Br)c2)CC2CCC(C(=O)O)CC2)ccc1Cl (stereo unspecified),28µM*,6%,-2%,-2,0%,-2%
Clc1ccc2[nH]c3c(N4CCC5(CC4)OCCO5)ncnc3c2c1,35µM*,9%,-1%,-11,4%,-8%
CCc1cccc(N2C(=O)CSC23C(=O)N(Cc2ccccc2F)c2ccccc23)c1 (stereo unspecified),x,x,x,x,0%,x
COC(=O)c1[nH]c(C)c(/C(O)=C2\C(=O)C(=O)N(CCN(C)C)C2c2ccccc2OC)c1C (stereo unspecified),6%,u,-11%,-9,3%,-5%
COc1cc(C2C(C(=O)c3ccco3)=C(O)C(=O)N2CCc2ccccc2)ccc1O (stereo unspecified),-22%,20%,0%,-1,-1%,-18%
Cc1ccc(-n2c(=O)c3c4c(sc3n3c(=S)[nH]nc23)CCC4)cc1,-19%,-1%,-3%,-9,5%,0%
Cn1c2ccccc2c2nnc(SCC(=O)Nc3cccc(C(=O)O)c3)nc21,-12%,14µM*,4%,2,16µM*,9%
CCOc1ccc(OCC(=O)Nc2nccs2)cc1,1%,3%,-6%,6,3%,27µM*
Cc1ccc(S(=O)(=O)N(C)C)cc1NC(=O)CSc1ncn[nH]1,3%,13%,-1%,8,3%,4%
O=C(NCCc1c[nH]c2ccccc12)/C(=C\c1ccco1)NC(=O)c1ccco1,8%,19%,-5%,-4,-2%,-2%
O=C(O)c1ccccc1NC(=O)c1cc2ccccc2oc1=O,32µM*,u,u,-14,4%,11%
NC(=O)c1ccc(NC(=O)CN2CCN(S(=O)(=O)c3ccc4c(c3)OCCO4)CC2)cc1,50µM*,21%,-8%,-7,-2%,-6%
CC1C/C(=C/c2ccccn2)C(=O)/C(=C/c2ccccn2)C1 (stereo unspecified),-18%,0%[15.4 µM],-11%,-75*,0%,1%
Cc1ccc(C(=O)CSc2nc(-c3ccccc3)nc3c2CCCC3)cc1,x,x,x,x,6%,x
O=C1C(=O)N(CCN2CCOCC2)C(c2ccccc2)/C1=C(\O)c1ccc2c(c1)OCCO2 (stereo unspecified),21%,u,1%,10,u,2%
O=C(N/N=C/c1c[nH]c2c1ccc1ccccc12)c1ccc([N+](=O)[O-])cc1,-7%,-2%[15.4 µM],-12%,-68*,-2%,-2%
CCCN(Cc1nnc(-c2ccccc2Cl)o1)C(=O)c1cccc(S(=O)(=O)N2CCOCC2)c1,-9%,-8%,-7%,-2,0%,1%
Cc1ccc(-n2c(=S)[nH]c3sc4c(c3c2=O)CCC4)cc1,12%,55%[15.4 µM],-2%,-1,13µM*,1%
Cc1nc2c(C(=O)NCCc3ccc(Cl)cc3)cnn2c(C)c1Cc1ccc(F)cc1,x,x,x,-61*,-1%,x
SMILES,gsp antag,gsp agonist,p53 reactivation,RXFP1 antagonist,RXFP1 agonist,Tb PFK block
CC1CN(Cc2c(O)ccc3c2oc(=O)c2ccccc23)CC(C)O1 (stereo unspecified),0%,28µM*,2%,7,25%,-1%
O=C(N/N=C1\C/C(=N\NC(=O)c2ccncc2)c2ccccc21)c1ccncc1,-15%,25µM*,10%,-6,32µM*,-7%
CC(=O)c1cccc(N(C(=O)CNC(=O)c2ccco2)C(C(=O)NC2CCCC2)c2ccc(C)o2)c1 (stereo unspecified),0%,10%[15.4 µM],-4%,-9,0%,0%
O=C1NC(=S)SC1=Cc1ccc(F)cc1,-8%,-2%,x,-27,x,x
COc1ccc2c(c1)c1ncnc(N3CCN(Cc4ccc5c(c4)OCO5)CC3)c1n2C,x,x,-19%,x,8%,0%
O=[N+]([O-])c1ccc(C2=Nn3c(Cn4nnc5ccccc54)nnc3SC2)cc1,-2%,17%[15.4 µM],-1%,-3,25%,-10%
O=C(NC1CCCCC1)C1CC=CCC1C(=O)OCC(Cl)=C(Cl)Cl (stereo unspecified),-4%,u,-5%,-10,1%,0%
CC(C)Cn1c(N)c(C(=O)COC(=O)c2cccc(Cl)c2)c(=O)n(C)c1=O,50µM*,4%[15.4 µM],4%,-34,7%,2%
CCOc1ccccc1NC(=O)CSc1nnc(-c2ccccn2)n1Cc1ccco1,-8%,-23%,-8%,13,0%,-1%
COc1ccc(NC(=O)CSc2nnc3ccc(-c4cccnc4)nn23)cc1OC,9%,20%[15.4 µM],1%,-15,3%,-2%
CN(Cc1ccccc1)C(=O)CN1CCN(C(c2ccccc2)c2ccccc2)CC1,-22%,-10%[15.4 µM],-4%,-81*,3%,-3%
CCN(CC)CCOC(=O)c1c(C)oc2ccc(O)cc12,-4%,3%,u,-22,-1%,-1%
Cc1ccc(S(=O)(=O)N2CCC(C(=O)NC3CC3)CC2)cc1,6%,28%,0%,7,1%,3%
Cc1ccc(Cl)cc1N1CCN(C(=O)C(C)n2ncn3cccc3c2=O)CC1 (stereo unspecified),-16%,-1%,1%,-1,28µM*!,0%
COc1ccc(Nc2ncc3c(n2)CCN(Cc2sccc2C)C3)c(OC)c1,x,x,x,-7,1%,x
O=C(c1cccc(Oc2ccccc2)c1)N1CCOCC1,1%,14%,4%,-3,0%,5%
COc1ccccc1CNC(=O)c1ccc2c(=O)n(CCCN3CCCC3=O)c(=S)[nH]c2c1,-6%,2%[15.4 µM],-2%,-65*,10%,2%
O=C1c2ccccc2NC(c2ccc(Br)s2)N1O (stereo unspecified),-2%,16µM*,x,-1,x,x
COc1ccc(C(=O)/C=C/C(=O)N(CC(=O)NC2CCCCC2)Cc2ccccc2)c(O)c1,-2%,-5%,-11%,-64*,-1%,-6%
CC(C)Cn1c(N)c(C(=O)COC(=O)c2c(F)cccc2F)c(=O)n(C)c1=O,-42%,19%,0%,-10,1%,1%
O=C(CSCc1ccc(Cl)cc1)Nc1ccc2c(c1)OCO2,1%,u,3%,-10,1%,-2%
COc1cc([N+](=O)[O-])ccc1NC(=O)COC(=O)C=C(C)C,-5%,-1%,3%,4,2%,3%
